For 4 compounds, outcome and AC50 results are on record in PubChem BioAssay (EPA / NIEHS).

Each structure is given as a SMILES string. Activity calls are given as the source filed them. How the source made its calls: active means hit-call score of the fitted dose curve at least 0.9, where 1 is the maximum; inactive means score below 0.9.

Assay [1] is described as follows: ATG_GLI_CIS: Attagene CIS-FACTORIAL HepG2 Assay for human Zinc Finger Protein GLI1 (AID 2282945). To be noted: HepG2, Attagene cis-factorial reporter mRNA, GLI element; actives raise or lower the signal. Put shortly: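 Bidirectional curve fits relative to DMSO, using reporter mRNA levels from RT-PCR plus capillary electrophoresis. Cells were HepG2 transiently carrying cis-regulated reporter constructs, harvested 24 h after dosing.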

For assay [2], the target named is Bile acid receptor (Homo sapiens) (UniProt Q96RI1). Briefly: ATG_IR1_CIS: Attagene CIS-FACTORIAL HepG2 Assay for human Nuclear Receptor Subfamily 1 Group H Member 4 (NR1H4), IR1 submotif (AID 2282946). To be noted: IR1 reporter transcription, actives raise or lower the signal. The essentials:
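Cells (human HepG2) carry transiently transfected cis-promoter reporter transcription units. Compounds are incubated 24 h, total RNA is reverse-transcribed and amplified, and labelled fragments are resolved by capillary electrophoresis. Curves use DMSO as baseline.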

Assay [3] can be described thus: ATG_ISRE_CIS: Attagene CIS-FACTORIAL HepG2 Assay for human Interferon Regulatory Factor 1 (IRF1) binding to an Interferon-Stimulated Response Element (ISRE) (AID 2282948). To be noted: HepG2 ISRE cis-reporter (Attagene), mRNA transcription readout; actives raise or lower the signal. Put shortly:
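Quantitation relies on labelled RT-PCR fragments separated by capillary electrophoresis. Human HepG2 cells bearing cis-promoter reporter constructs were treated 24 h; DMSO served as baseline for bidirectional fitting.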

Assay [4] is described as follows: ATG_M_32_CIS: Attagene CIS-FACTORIAL HepG2 Assay for M32 Transcription Factor (Internal Marker) (AID 2282949).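 Further: background control marker of the multiplexed CIS panel rather than a real target.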 The conditions noted are these: HepG2 Attagene cis-factorial M32 reporter, mRNA; actives raise or lower the signal. Put shortly: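 Fluorescent capillary electrophoresis peaks of HpaI-digested, FAM-labelled RT-PCR reporter products give the signal. Source: transiently transfected human liver HepG2 cells, 24 h after chemical dosing; bidirectional fitting against DMSO.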

A short description of assay [5]: ATG_M_06_CIS: Attagene CIS-FACTORIAL HepG2 Assay for M06 Transcription Factor (Internal Marker) (AID 2282950). To be noted: HepG2 Attagene CIS-FACTORIAL M06 internal marker reporter; actives raise or lower the signal. Put shortly:
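Serves as a background control readout. Transfected HepG2 exposed to compounds for 24 h, then reporter transcripts quantified by fluorescent RT-PCR and capillary electrophoresis. Both directions fitted against DMSO baseline.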

Assay [6] in a line: ATG_MRE_CIS: Attagene CIS-FACTORIAL HepG2 Assay for human Metal Responsive Element (MRE) (AID 2282954). The conditions noted are these: HepG2 MRE cis-reporter transcription, Attagene multiplex; actives raise or lower the signal. The essentials: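 Transient MRTU transfection of HepG2 (FuGene 6); 24 h dosing; total RNA → oligo(dT) RT, PCR, 6-FAM primer extension, HpaI cut, CE. Bidirectional fit vs DMSO.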

Assay [7] is described as follows: ATG_PBREM_CIS: Attagene CIS-FACTORIAL HepG2 Assay for human Phenobarbital-responsive Enhancer Module (PBREM) (AID 2282955). To be noted: HepG2 PBREM cis-reporter, Attagene multiplexed transcription; actives raise or lower the signal. The essentials: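 Readout: reporter mRNA, fluorescent RT-PCR fragments separated by capillary electrophoresis. System: HepG2 transiently transfected with cis-regulated reporter units. Exposure: 24 h. Analysis: bidirectional, DMSO baseline.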

The target in assay [8] is Paired box protein Pax-6 (Homo sapiens) (UniProt P26367). The assay is described as follows: ATG_Pax6_CIS: Attagene CIS-FACTORIAL HepG2 Assay for human Paired Box 6 (PAX6) (AID 2282956). To be noted: HepG2 CIS-FACTORIAL PAX6 reporter transcription, RNA readout; actives raise or lower the signal. The essentials:
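After twenty-four hours of chemical exposure, transfected HepG2 cells are harvested for RNA. Cis-promoter reporter transcripts are amplified, fluorescently labelled and sized by capillary electrophoresis, with gain and loss of signal scored against DMSO.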

Assay [9] is described as follows: ATG_PXRE_CIS: Attagene CIS-FACTORIAL HepG2 Assay for human Pregnane X Receptor Element (PXRE) (AID 2282957). To be noted: HepG2 Attagene CIS-FACTORIAL PXRE reporter, mRNA; actives raise or lower the signal. Put shortly:
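Transiently transfected HepG2 cells were dosed and incubated for 24 h. RNA was then isolated, DNase-treated, reverse-transcribed and reporter sequences amplified. Labeled, HpaI-digested fragments were quantified by capillary electrophoresis against DMSO.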

Assay [10] in a line: ATG_PPRE_CIS: Attagene CIS-FACTORIAL HepG2 Assay for human Peroxisome Proliferator-activated Response Element (PPRE) (AID 2282958). The conditions noted are these: HepG2 PPRE cis-element reporter, Attagene transcription factor profiling; actives raise or lower the signal. The essentials:
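After human HepG2 hepatoma cells were transiently transfected with cis-promoter reporter constructs, they were exposed to test chemicals for 24 hours. Reporter RNA was then reverse-transcribed, PCR-amplified, FAM-labeled, HpaI-digested and quantified by capillary electrophoresis.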

Assay [11] in a line: ATG_Sox_CIS: Attagene CIS-FACTORIAL HepG2 Assay for human SRY-box transcription factor (SOX) (AID 2282960). The conditions noted are these: HepG2 Attagene cis-factorial SOX reporter, mRNA; actives raise or lower the signal. The essentials: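 Using transiently transfected HepG2 cells, reporter transcription driven by cis elements was assessed 24 h after dosing. Signal was fluorescence of capillary-separated RT-PCR products, with DMSO defining baseline activity.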

The target in assay [12] is Transcription factor Sp1 (Homo sapiens) (UniProt P08047). The assay is described as follows: ATG_Sp1_CIS: Attagene CIS-FACTORIAL HepG2 Assay for human Specificity Protein 1 (Sp1) (AID 2282961). The conditions noted are these: HepG2 Sp1 cis-reporter transcription, actives raise or lower the signal. The essentials:
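After transient transfection of HepG2 cells with cis-promoter reporter units and 24 h chemical treatment, reporter transcripts were quantified by RT-PCR and capillary electrophoresis fluorescence. Gain- and loss-of-signal fitted against DMSO.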

Assay [13] is described as follows: ATG_SREBP_CIS: Attagene CIS-FACTORIAL HepG2 Assay for human Sterol Regulatory Element Binding (SREBP) (AID 2282962). The conditions noted are these: HepG2 Attagene cis-factorial SREBP reporter, mRNA; actives raise or lower the signal. Put shortly: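 Twenty-four hours after chemical dosing of transfected HepG2 cultures, reporter RNA was converted to cDNA, amplified, end-labelled with 6-FAM and resolved by capillary electrophoresis. Responses were fitted relative to DMSO.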

Assay [14] concerns the target Signal transducer and activator of transcription 3 (Homo sapiens) (UniProt P40763). Briefly: ATG_STAT3_CIS: Attagene CIS-FACTORIAL HepG2 Assay for human Signal Transducer and Activator of Transcription 3 (STAT3) (AID 2282963). To be noted: HepG2, Attagene cis-factorial STAT3 reporter transcription; actives raise or lower the signal. The essentials: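 Endogenous STAT3-responsive cis-element activity was read in transiently transfected HepG2 cells after 24 h treatment. Reporter transcripts were quantified via RT-PCR and capillary electrophoresis, with DMSO as negative control and bidirectional curve fitting.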

The nature of assay [15]: ATG_TA_CIS: Attagene CIS-FACTORIAL HepG2 Assay for human TA Basal Promoter (AID 2282964). To be noted: HepG2 Attagene CIS-factorial TA basal promoter reporter; actives raise or lower the signal. Put shortly: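 Background-control readout: TA basal promoter reporter mRNA, fitted in both directions relative to DMSO. Measured by RT-PCR and capillary electrophoresis 24 hours after treating HepG2 human liver cells transiently carrying multiplexed cis-regulated reporter constructs.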

Assay [16] has as its target Hypoxia-inducible factor 1-alpha (Homo sapiens) (UniProt Q16665). Briefly: ATG_HIF1a_CIS: Attagene CIS-FACTORIAL HepG2 Assay for human Hypoxia Inducible Factor 1 (HIF1A) (AID 2282951). To be noted: HepG2 Attagene cis-factorial HIF1a reporter transcription; actives raise or lower the signal. The essentials: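 Endogenous-TF cis reporter readout, human HepG2 cells, 24 h incubation; mRNA detected via RT-PCR and capillary electrophoresis fluorescence; DMSO-normalised bidirectional fitting.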

Assay [17] concerns the target Hepatocyte nuclear factor 6 (Homo sapiens) (UniProt Q9UBC0). The assay is described as follows: ATG_HNF6_CIS: Attagene CIS-FACTORIAL HepG2 Assay for human Hepatocyte Nuclear Factor 6 (HNF6) (AID 2282952). The conditions noted are these: HepG2 Attagene cis-factorial HNF6 reporter transcription; actives raise or lower the signal. Put shortly: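 Reporter mRNA induction or loss in HepG2 after 24 h exposure; transient cis-MRTU transfection; fragments quantified by capillary electrophoresis; bidirectional analysis, DMSO as negative control.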

Assay [18] has as its target Heat shock factor protein 1 (Homo sapiens) (UniProt Q00613). Briefly: ATG_HSE_CIS: Attagene CIS-FACTORIAL HepG2 Assay for human Heat Shock Transcription Factor 1 (HSE) (AID 2282953). The conditions noted are these: HepG2 HSE cis-reporter, Attagene RNA transcription; actives raise or lower the signal. The essentials:
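Endogenous transcription factor activity in transiently transfected HepG2, read as reporter mRNA by RT-PCR with fluorescent capillary electrophoresis after 24 h. Gain or loss of signal fitted versus DMSO baseline.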

Assay [19] in a line: ATG_RORE_CIS: Attagene CIS-FACTORIAL HepG2 Assay for human RAR-related Orphan Receptor Element (RORE) (AID 2282959). To be noted: HepG2 Attagene cis-factorial RORE reporter, mRNA; actives raise or lower the signal. Put shortly:
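Measured here: transcript induction of a cis-regulated reporter in HepG2 cells transiently transfected via FuGene 6. After 24 h, RNA was processed by RT-PCR and fluorescent capillary electrophoresis; DMSO defined baseline activity.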

Broadly, the AC50 is the concentration giving half of the maximal activity seen.

Signal transducer and activator of transcription 3 (Homo sapiens), sequence (P40763 whole entry, looked up): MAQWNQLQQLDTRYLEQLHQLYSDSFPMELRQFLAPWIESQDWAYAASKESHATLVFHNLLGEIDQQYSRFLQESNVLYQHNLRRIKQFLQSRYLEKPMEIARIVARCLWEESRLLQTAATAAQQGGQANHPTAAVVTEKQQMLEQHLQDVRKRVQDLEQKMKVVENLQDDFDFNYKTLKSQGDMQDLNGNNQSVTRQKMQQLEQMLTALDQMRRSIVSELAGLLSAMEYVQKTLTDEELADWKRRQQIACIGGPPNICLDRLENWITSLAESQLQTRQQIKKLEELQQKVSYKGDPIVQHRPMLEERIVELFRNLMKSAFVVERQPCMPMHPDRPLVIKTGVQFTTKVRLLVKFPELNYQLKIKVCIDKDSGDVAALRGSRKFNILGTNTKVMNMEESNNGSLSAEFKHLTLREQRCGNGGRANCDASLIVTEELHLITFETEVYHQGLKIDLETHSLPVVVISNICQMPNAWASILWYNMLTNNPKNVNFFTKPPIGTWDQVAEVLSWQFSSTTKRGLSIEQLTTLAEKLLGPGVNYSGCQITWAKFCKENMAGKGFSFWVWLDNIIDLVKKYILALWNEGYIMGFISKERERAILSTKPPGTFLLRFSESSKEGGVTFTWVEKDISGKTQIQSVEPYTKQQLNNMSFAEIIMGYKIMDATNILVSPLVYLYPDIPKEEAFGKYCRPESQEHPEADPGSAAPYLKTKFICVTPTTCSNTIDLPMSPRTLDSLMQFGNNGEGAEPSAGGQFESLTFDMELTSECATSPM
Paired box protein Pax-6 (Homo sapiens), sequence (P26367 whole entry, looked up): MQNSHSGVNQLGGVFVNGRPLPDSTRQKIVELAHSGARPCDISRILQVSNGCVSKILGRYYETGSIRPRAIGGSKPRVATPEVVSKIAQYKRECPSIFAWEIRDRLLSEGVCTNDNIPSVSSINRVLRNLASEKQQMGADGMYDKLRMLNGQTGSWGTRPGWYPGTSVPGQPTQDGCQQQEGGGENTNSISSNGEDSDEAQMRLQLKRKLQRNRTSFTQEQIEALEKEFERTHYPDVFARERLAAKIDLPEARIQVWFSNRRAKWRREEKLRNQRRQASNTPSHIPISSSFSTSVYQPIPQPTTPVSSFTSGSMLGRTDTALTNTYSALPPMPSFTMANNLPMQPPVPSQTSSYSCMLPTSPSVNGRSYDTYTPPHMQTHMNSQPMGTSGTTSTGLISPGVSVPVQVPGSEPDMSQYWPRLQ
Bile acid receptor (Homo sapiens), sequence (Q96RI1 whole entry, looked up, the tested form may be a part): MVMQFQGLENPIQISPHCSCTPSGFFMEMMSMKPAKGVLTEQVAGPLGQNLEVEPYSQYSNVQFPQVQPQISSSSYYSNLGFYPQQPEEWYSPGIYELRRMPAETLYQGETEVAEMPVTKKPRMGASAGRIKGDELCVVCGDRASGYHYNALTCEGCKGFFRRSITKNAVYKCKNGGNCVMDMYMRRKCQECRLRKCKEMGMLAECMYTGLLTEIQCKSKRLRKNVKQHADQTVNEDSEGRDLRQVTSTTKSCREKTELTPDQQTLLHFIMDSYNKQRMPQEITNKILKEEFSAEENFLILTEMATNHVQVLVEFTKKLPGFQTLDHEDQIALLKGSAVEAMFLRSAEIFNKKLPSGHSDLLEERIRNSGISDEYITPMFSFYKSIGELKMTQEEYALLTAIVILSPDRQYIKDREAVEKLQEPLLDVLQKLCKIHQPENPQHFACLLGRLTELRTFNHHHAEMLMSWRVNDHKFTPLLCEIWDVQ
Transcription factor Sp1 (Homo sapiens), sequence (P08047 whole entry, looked up): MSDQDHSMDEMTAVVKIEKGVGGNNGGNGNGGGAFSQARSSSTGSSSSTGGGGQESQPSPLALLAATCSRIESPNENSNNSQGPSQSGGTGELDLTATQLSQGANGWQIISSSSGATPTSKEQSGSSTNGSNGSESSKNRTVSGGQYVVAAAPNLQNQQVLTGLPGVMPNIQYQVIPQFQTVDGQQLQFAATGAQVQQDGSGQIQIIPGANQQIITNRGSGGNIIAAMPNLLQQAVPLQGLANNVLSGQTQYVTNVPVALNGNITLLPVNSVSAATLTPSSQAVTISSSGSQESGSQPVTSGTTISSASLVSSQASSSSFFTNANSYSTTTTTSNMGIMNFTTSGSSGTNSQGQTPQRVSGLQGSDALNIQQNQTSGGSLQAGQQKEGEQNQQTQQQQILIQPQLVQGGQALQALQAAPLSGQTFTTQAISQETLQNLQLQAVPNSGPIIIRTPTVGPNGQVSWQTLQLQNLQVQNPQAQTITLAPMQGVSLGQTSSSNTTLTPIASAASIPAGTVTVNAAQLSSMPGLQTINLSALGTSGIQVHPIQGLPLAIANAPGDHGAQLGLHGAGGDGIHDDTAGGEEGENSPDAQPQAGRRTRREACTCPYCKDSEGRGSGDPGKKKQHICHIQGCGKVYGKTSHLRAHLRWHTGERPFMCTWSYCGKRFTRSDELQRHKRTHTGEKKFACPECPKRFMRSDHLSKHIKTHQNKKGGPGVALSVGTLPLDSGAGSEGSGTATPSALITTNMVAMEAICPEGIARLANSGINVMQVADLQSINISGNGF
Heat shock factor protein 1 (Homo sapiens), sequence (Q00613 whole entry, looked up): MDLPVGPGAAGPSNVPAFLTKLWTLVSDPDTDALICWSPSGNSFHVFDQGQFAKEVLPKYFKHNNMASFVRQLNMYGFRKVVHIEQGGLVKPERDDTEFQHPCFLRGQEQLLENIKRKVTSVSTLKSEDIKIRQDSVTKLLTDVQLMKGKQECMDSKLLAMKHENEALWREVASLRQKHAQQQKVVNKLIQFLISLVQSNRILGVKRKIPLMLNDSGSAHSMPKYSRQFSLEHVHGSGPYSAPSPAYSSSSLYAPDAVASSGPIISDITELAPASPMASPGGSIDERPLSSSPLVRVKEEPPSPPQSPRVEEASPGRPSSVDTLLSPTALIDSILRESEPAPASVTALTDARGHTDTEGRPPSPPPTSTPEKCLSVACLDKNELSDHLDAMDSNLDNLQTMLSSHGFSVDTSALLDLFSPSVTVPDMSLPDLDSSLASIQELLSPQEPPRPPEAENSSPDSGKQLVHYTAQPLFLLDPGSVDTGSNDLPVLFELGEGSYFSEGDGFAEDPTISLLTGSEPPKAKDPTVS
Hepatocyte nuclear factor 6 (Homo sapiens), sequence (Q9UBC0 whole entry, looked up, the tested form may be a part): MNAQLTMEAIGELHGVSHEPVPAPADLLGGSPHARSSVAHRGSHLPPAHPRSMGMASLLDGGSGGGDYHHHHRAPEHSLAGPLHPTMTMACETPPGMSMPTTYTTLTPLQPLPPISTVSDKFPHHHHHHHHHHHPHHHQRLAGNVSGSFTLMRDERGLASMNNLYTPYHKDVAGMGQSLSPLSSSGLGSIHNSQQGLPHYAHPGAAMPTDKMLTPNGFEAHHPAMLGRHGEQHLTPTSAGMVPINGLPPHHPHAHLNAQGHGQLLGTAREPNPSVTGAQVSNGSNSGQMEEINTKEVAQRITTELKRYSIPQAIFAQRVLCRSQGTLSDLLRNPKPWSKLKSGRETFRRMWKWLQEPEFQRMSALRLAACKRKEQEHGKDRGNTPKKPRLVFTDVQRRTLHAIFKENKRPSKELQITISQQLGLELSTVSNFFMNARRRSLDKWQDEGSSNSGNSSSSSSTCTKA
Hypoxia-inducible factor 1-alpha (Homo sapiens), sequence (Q16665 whole entry, looked up): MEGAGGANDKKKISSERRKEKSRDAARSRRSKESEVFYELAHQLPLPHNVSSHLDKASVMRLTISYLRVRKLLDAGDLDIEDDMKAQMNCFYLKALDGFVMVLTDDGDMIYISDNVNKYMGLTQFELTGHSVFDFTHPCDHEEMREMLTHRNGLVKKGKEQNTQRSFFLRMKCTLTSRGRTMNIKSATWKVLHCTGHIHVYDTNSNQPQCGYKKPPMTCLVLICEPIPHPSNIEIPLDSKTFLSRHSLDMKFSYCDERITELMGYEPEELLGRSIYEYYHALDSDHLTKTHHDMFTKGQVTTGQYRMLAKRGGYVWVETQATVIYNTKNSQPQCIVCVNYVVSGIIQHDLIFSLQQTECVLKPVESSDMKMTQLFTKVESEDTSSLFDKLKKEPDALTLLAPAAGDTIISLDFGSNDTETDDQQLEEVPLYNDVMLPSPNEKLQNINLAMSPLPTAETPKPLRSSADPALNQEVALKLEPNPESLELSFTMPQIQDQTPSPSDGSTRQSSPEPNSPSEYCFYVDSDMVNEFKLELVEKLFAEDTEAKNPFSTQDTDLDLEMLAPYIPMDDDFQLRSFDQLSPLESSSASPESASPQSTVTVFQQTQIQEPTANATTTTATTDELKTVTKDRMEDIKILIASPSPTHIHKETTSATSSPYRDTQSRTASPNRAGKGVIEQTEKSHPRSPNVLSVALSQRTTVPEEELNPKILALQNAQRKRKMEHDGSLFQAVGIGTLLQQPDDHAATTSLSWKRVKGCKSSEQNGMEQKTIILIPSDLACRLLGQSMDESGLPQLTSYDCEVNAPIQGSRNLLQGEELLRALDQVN

As for `FC(F)(F)C(F)(F)C(F)(F)C(F)(F)C(F)(F)C(F)(F)C(F)(F)Br`, the result in assay [1], in [2], in assay [3], in assay [4], in [5] and in [6] was inactive. The result in [7], in assay [8], in assay [9], in [10], in [11] and in assay [12] was inactive. Further, the compound was classed as inactive in assay [13], in assay [14] and in assay [15].

Consider `C=CC(F)(F)C(F)(F)C(F)(F)C(F)(F)C(F)(F)C(F)(F)C(F)(F)C(F)(F)F`, for which the result in assay [1], in [2], in assay [3], in assay [4], in assay [16] and in assay [17] was inactive. Moreover, the result in assay [18], in assay [6], in assay [7], in [8], in [9] and in [10] was inactive. The outcome in [19], in assay [12], in assay [14] and in assay [15] was inactive.

On to `O=C(O)C(F)(F)C(F)(F)C(F)F`, for which the outcome in [1], in [2], in assay [3], in assay [4], in assay [16] and in [17] was inactive. For the same compound, the compound was classed as inactive in [18], in assay [6], in assay [7], in assay [8], in assay [9] and in assay [10]. The compound was classed as inactive in assay [19], in assay [12], in assay [13], in [14] and in assay [15].

Consider `Cc1ccc(S(=O)(=O)OCC(F)(F)C(F)(F)C(F)(F)C(F)(F)C(F)(F)C(F)F)cc1`, for which the call in assay [1], in [2], in assay [3], in assay [4], in assay [5] and in [18] was inactive. The compound was classed as inactive in assay [6], in assay [7], in [8], in assay [10], in assay [19] and in [11]. In addition, the outcome in assay [12], in assay [14] and in assay [15] was inactive. The AC50 in [9] was 1950 nM (active).
